The list is not random: actives were taken first. Their share in the collection is about 4.1%.
Mdm2 MdmX PPI: inhibitors of human Mdm2-MdmX association, primary screen, cell-based, luminescence, split luciferase, SaOS-2, uHTS; 330,000 compounds, 3% hits; inhibition, % at 8 µM; Protein Mdm4 (Homo sapiens) + E3 ubiquitin-protein ligase Mdm2 (Homo sapiens), …; SaOS-2 split-luciferase Mdm2/MdmX complementation;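 active = inhibition of at least 50% at 8 µM in the primary screen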
Gli-Sufu antag: Gli-Sufu pathway antagonists, primary screen, luciferase luminescence, Sufu-KO-LIGHT cells, uHTS; Sufu-KO-LIGHT fibroblasts, Gli luciferase reporter luminescence; inhibition, % at 5 µM; 340,000 compounds, 0.74% hits; AID 588413, 2011;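 active = inhibition above about 55%, limit read from the data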;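 note: 0% = DMSO-treated cells and 100% = wells with medium but no cells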
697 NFkB inh: inhibitors of PMA/ionomycin-induced NF-kB reporter, 697 cells, primary screen, B-cell NF-kB inhibitor project, cell-based, luminescence, uHTS. 697 B-cell NF-kB luciferase reporter, 16 h. inhibition, % at 4 µM. 330,000 compounds, 0.33% hits. AID 435022, 2010; in the data active = inhibition above about 35%
aSyn UTR inh: MLPCN primary screen, SNCA 5' untranslated region; inhibition, % (tested at 7.5 µM); alpha-synuclein 5'UTR reporter, inhibitor activity; 300,000 compounds, 0.82% hits; AID 1813, 2009; in the data active = inhibition above about 60%;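 note: H4 neuroglioblastoma cells stably carrying SNCA 5'UTR luciferase fusion; 0% = DMSO wells and 100% = positive control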
KLF5 inh: KLF5 expression inhibitors, primary screen, DLD-1 cells, luminescence; DLD-1 KLF5 promoter-luciferase reporter; inhibition, % at 5 µM; 290,000 compounds, 0.23% hits; AID 1700, 2009;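 active = inhibition above a per-plate limit of that plate's mean compound inhibition plus 3 SD, cut at about 60% in these data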;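 note: 0% = DMSO wells and 100% = LY294002 at 200 µM; higher means less KLF5 promoter-driven luciferase light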
Jurkat NFkB inh: inhibitors of induced NF-kB luciferase reporter, primary screen, TCR NF-kB activation inhibitor project, cell-based, luminescence, uHTS. Jurkat, PMA/ionomycin-induced NF-kB luciferase reporter. inhibition, % at 4 µM. 330,000 compounds, 0.53% hits; in the data active = inhibition above about 50%
Mdm2 MdmX conf: Mdm2-MdmX complex disruptors, retested hits, confirmation, luminescence, single concentration | Mdm2-MdmX binding, luminescent assay | 10,000 compounds, 55% hits | inhibition, % at 8 µM | shares compounds with Mdm2 MdmX PPI; in the data active = inhibition above about 40%
Full FLuc ctr: full-length luciferase signal inhibition, confirmation, counter-screen for Mdm2/MdmX interaction inhibitor project, cell-based, single concentration, SaOS-2; shares compounds with Mdm2 MdmX PPI; SaOS-2 full-length luciferase counterscreen, luminescence; inhibition, % at 8 µM; 6,200 compounds, 77% hits;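 active = mean inhibition at 8 µM reaching about 37%, which flags the compound as non-specific, limit read from the data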;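 note: p53-null SaOS-2 cells with luciferase driven by a doxycycline-inducible promoter; compound on cells about two nights before reading with doxycycline added after day one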
Numbers without * were called inactive; x = no result shown.

SMILES	Mdm2 MdmX PPI	Gli-Sufu antag	697 NFkB inh	aSyn UTR inh	KLF5 inh	Jurkat NFkB inh	Mdm2 MdmX conf	Full FLuc ctr
C=CCN(CC=C)S(=O)(=O)c1ccc2nc(NC(=O)C(C)C)sc2c1	58.7*	0.2	-45.8	x	39.7	26.9	59.5*	52.1*
Cc1cc(OCC(=O)N2CCN(c3ccccc3)CC2)c2c(C)cc(=O)oc2c1	76.0*	9.7	2.2	-14.4	-26.7	16.7	6.8	x
COc1cccc(C(=O)OCC(=O)NC(C)CCc2ccccc2)c1O (centres undefined)	-11.9	-4.9	-8.4	2.2	-13.6	-0.1	x	x
Cn1c2ccccc2c(=O)c2ccc(C#CC3(O)CCCCC3)cc21	83.1*	8.3	-223.4	37.2	-11.4	-136.2	74.5*	146.4*
C=CCc1cccc(/C=N/NC(=O)CNc2cccc3ccccc23)c1O	71.2*	-2.6	6.6	-6.4	3.4	-2.5	66.0*	38.9*
O=C(Nc1ccncc1NC(=O)c1cccc([N+](=O)[O-])c1)c1cccc([N+](=O)[O-])c1	87.4*	4.4	2.0	-5.3	-5.3	-4.7	55.5*	31.0
Cc1cc(C)c(C)c(S(=O)(=O)N2CCN(CC(=O)c3c(N)n(Cc4ccccc4)c(=O)n(C)c3=O)CC2)c1C	30.2	9.8	6.8	35.7	-38.3	36.2	x	x
O=C(CN1C(=O)/C(=C/c2ccccc2F)Sc2ccccc21)NCC1CCCO1 (centres undefined)	12.4	-4.3	-38.1	-23.2	-11.2	-6.7	x	x
O=C(c1nnsc1S(=O)(=O)c1ccc(Cl)cc1)N1CCOCC1	94.9*	2.8	-8.0	-34.4	28.9	47.1	68.2*	19.3
Cc1ccc2nc(NC(=O)/C=C/c3ccc4c(c3)OCO4)sc2c1	77.7*	46.8	2.6	32.3	3.8	3.3	22.3	x
O=C(COC(=O)CCS(=O)(=O)c1ccccc1)Nc1ccc(N2CCCCC2)cc1	24.5	-23.5	14.5	x	x	-9.7	x	x
CCOc1cc(/C=N/NC(=O)Cn2nc([N+](=O)[O-])cc2C)cc(Br)c1OCc1ccccc1F	50.8*	-8.2	9.1	39.1	-13.2	9.7	35.2	x
Cc1ccc2oc(Nc3nc(-c4ccccc4)cc(=O)[nH]3)nc2c1	96.7*	-2.6	-36.1	-44.6	-13.5	27.1	20.9	x
CC(C)n1cnc2c(Nc3cccc(Cl)c3)nc(NCCCO)nc21	72.9*	4.9	-10.8	50.3	x	-21.1	73.8*	71.7*
O=C(COC(=O)c1cccc(Br)c1)NCC1CCCO1 (centres undefined)	9.2	0.4	3.5	x	x	3.0	x	x
CCOc1ccc(NS(=O)(=O)c2cc(C(=O)N(CC)CC(=O)NCc3cccs3)ccc2C)cc1	29.3	-4.1	16.2	9.5	x	-7.0	x	x
O=C(NCCCN1CCOCC1)C(c1ccccc1)c1ccccc1	11.5	-9.8	-24.1	2.2	-32.5	-3.9	x	x
COC(=O)C1(C(=O)OC)C(C(=O)c2ccccc2)C1c1ccccc1 (centres undefined)	x	0.5	x	x	x	x	x	x
O=S(=O)(c1ccc(S(=O)(=O)N(Cc2ccccc2)Cc2ccco2)cc1)N1CCCC1	20.4	-2.2	-2.1	27.7	-31.2	-11.5	x	x
O=C(Nc1ccc(S(=O)(=O)N2CCCC2)cc1)c1ccc(CN2CCOCC2)cc1	32.8	-9.2	-20.4	-3.6	-12.1	34.8	x	x
Nc1c(-c2ccccc2)c(CSc2nc3ccccc3[nH]2)nn1-c1cccc(Cl)c1	61.3*	5.7	-25.6	-2.0	-39.9	6.5	4.9	x
Cc1cccc2sc(N(CCCN(C)C)C(=O)CCc3ccccc3)nc12	59.8*	6.4	-18.1	62.2*	6.2	-0.8	23.3	x
N#C/C(=N\Nc1cccc(Cl)c1)C(=O)c1ccccc1	71.1*	26.5	-39.5	-48.2	-57.1	0.9	19.6	x
CCOC(=O)c1c(C)nc2sc(C(=O)Nc3ccc(OC)cc3)c(N)c2c1-c1ccc(OC)cc1	58.0*	1.5	-13.8	-58.1	-21.7	40.6	56.0*	52.9*
CN(C(=O)c1cccc(S(=O)(=O)N2CCOCC2)c1)c1c(N)n(Cc2ccccc2)c(=O)[nH]c1=O	17.3	-7.7	-6.9	x	x	-11.6	x	x
SMILES	Mdm2 MdmX PPI	Gli-Sufu antag	697 NFkB inh	aSyn UTR inh	KLF5 inh	Jurkat NFkB inh	Mdm2 MdmX conf	Full FLuc ctr
Cc1ccc(NC(=S)NNc2ncc(C(F)(F)F)cc2Cl)c(C)c1	6.9	-2.0	-27.1	-6.8	-6.5	-12.6	x	x
O=C(/C=C\NCC(=O)c1ccccc1)c1ccc(F)cc1	1.2	-4.9	1.9	-55.1	-14.5	-9.5	x	x
N#CCCN(C(=O)COc1ccc(Cl)cc1Cl)c1ccccc1	4.4	3.2	2.0	2.0	-17.6	-6.9	x	x
CCOC(=O)C(C)Oc1cccc2c(=O)n(CC(=O)NCCc3ccccc3)ccc12 (centres undefined)	0.9	2.5	23.2	-17.0	5.8	-3.7	x	x
CCCS(=O)(=O)c1c(S(=O)(=O)CCC)c2c(C)cccn2c1C(=O)N/N=C/c1cc(O)cc(O)c1	58.2*	25.1	-31.8	10.5	30.9	6.3	57.0*	37.0*
COC(=O)c1cc(=O)n(Cc2ccc3c(c2)OCO3)c(=Nc2ccc(F)c(Cl)c2)s1	61.8*	10.7	30.6	-65.6	-15.7	23.8	38.9	102.5*
COc1ccc(C2=NOC(C(=O)NCc3ccco3)C2)cc1 (centres undefined)	49.7	-17.1	-30.8	-77.1	15.2	41.3	x	x
CCn1ncc(CN2CCC(C(=O)Nc3cccc(-c4cccc(F)c4)c3)CC2)c1C	33.5	22.4	6.8	-1.5	-34.8	-4.6	x	x
COc1ccc2nc(C)cc(NCc3cccc(C(F)(F)F)c3)c2c1	78.8*	16.7	-31.0	8.8	-27.7	10.5	59.8*	107.6*
CC(C)=CCc1cc([C@@H]2COc3c(ccc4c3C=CC(C)(C)O4)C2)c(O)cc1O	63.7*	5.3	-26.3	16.8	x	19.6	-7.3	x
COc1ccc(CC2=CC(=O)c3ccccc3C2=O)cc1	54.8*	4.8	-105.5	-24.4	-54.8	16.2	12.8	x
O=C(O)C1(c2ccccc2)CCN(S(=O)(=O)c2cccc(Cl)c2)CC1	13.0	-9.1	19.0	-12.6	-33.9	8.6	x	x
CC[n+]1c(/C=C(\C)Nc2ccccc2)sc2ccccc21	x	11.5	x	x	6.6	x	x	x
COc1ccc(N2C(=O)C3C(c4ccc(C(=O)O)cc4)NC(Cc4ccccc4)(C(=O)O)C3C2=O)c([N+](=O)[O-])c1 (centres undefined)	-19.4	-1.8	4.1	-3.7	-13.7	5.4	x	x
